YopH PTP inh – inhibitors of Yersinia enterocolitica YopH tyrosine phosphatase; fluorescence Ex485/Em525; inhibition, % (concentration not given with the values); hit rate 0.16% among 140,000; AID 898; in the data active = inhibition above about 50%
RmlC RmlD mix – inhibitors of RmlC and RmlD coupled enzymes. hit rate 0.39% among 110,000. AID 1532. inhibition, % at 5.5 µM. RmlC/RmlD coupled enzyme inhibition, 384-well mixture HTS; in the data active = inhibition above about 30%, passing the limit was not always enough
* hit, by the source's call; . = no result shown. Shown are actives, neighbours in structure and some others; about 0.44% of the full set was active somewhere.

SMILES	YopH PTP inh	RmlC RmlD mix
COCCCn1cc(C(=O)c2cc(OC)ccc2OCC(=O)Nc2cc(C)on2)cc(C#N)c1=O	-14	-5
O=C(NN=C1CCCCCCCCCCC1)c1ccccc1F	4	.
Cc1[nH]n(-c2ccccc2)c(=O)c1C(C[N+](=O)[O-])c1ccc(Cl)cc1 (centres undefined)	76*	.
COc1ccc(C2C=C(c3cccs3)Nc3nc(CCCO)nn32)cc1 (centres undefined)	-15	44*
CN1C[C@H](CNC(=O)OCc2ccccc2)C[C@@H]2c3cccc4c3c(cn4C)C[C@H]21	-11	2
Oc1oc(-c2cccc3ccccc23)nc1C=NCc1ccccc1	-26	.
COc1cc(C2C(C(=O)OC(C)C)=C(C)Nc3[nH]c(=O)[nH]c(=O)c32)ccc1O (centres undefined)	51*	-11
Cc1[nH]n(-c2ccccc2)c(=O)c1C(C[N+](=O)[O-])c1ccc(F)cc1 (centres undefined)	-4	.
CC(=O)NC1=C(N(C)C2CCS(=O)(=O)C2)C(=O)c2ccccc2C1=O (centres undefined)	74*	.
C=CCOC(=O)C1=C(C)NC2(O)c3ccccc3C(=O)C12O (centres undefined)	78*	2
CCC(C)NC(=O)c1ccc([N+](=O)[O-])c(Cl)c1 (centres undefined)	-18	.
CCN1CCN(CCCNC(=O)c2cc3cc4ccc(OC)cc4nc3o2)CC1	-8	.
COc1ccc(NC(=O)/C(=C\c2cccnc2)NC(=O)c2cccs2)cc1	-12	.
COc1ccccc1Oc1c(C)oc2c(CN3CCN(C)CC3)c(O)ccc2c1=O	-22	.
FC(F)Oc1ccc(NC(=S)NCc2ccccc2)cc1	-21	.
Cc1ccc(-c2nc3ccccc3n2C)o1	-12	-7
O=C(Nc1sc2c(c1C(=O)O)CCC2)c1ccco1	-61	15
CCCCOC(=O)c1ccc(NC(=O)COC(=O)CSc2nc(C)cc(C)n2)cc1	-20	.
CC1=C(C(=O)OCC(C)C)C2(O)C(=O)c3ccccc3C2(O)N1 (centres undefined)	69*	.
O=C(NCCN1CCOCC1)c1cc2c(=O)n3ccccc3nc2n1Cc1ccccc1	-27	86*
CCOc1ccccc1C(=O)Nc1ccc(-c2nnc(-c3ccc(C)cc3)o2)cc1	-11	.
CC(=O)Nc1cc(OC(C)=O)c2nonc2c1OC(C)=O	76*	-6
CNC(=O)c1ccc(-c2ccc(F)cc2)s1	-16	8
CC(=O)OCC(=O)NCc1ccc2c(c1)OCO2	-46	4
[O-]/[N+](=C\c1ccc(OC(F)F)cc1)c1ccccc1	55*	-10
SMILES	YopH PTP inh	RmlC RmlD mix
CC[C@@H](CO)NC(=O)[C@@H]1C=C2c3cccc4c3c(cn4C)C[C@H]2N(C)C1	64*	19
CC(C)(C)c1ccc(NC(=O)COC(=O)c2ccc([N+](=O)[O-])s2)cc1	-19	.
CC(=O)Nc1nonc1NC(C)=O	-5	-9
COCCNC(=O)C(=O)NCC1OCCCN1S(=O)(=O)c1cccs1 (centres undefined)	-18	.
Cc1cc2cc(CCNC(=O)c3cccs3)c(=O)[nH]c2cc1C	-36	.
Cc1c(N2C(=O)/C(=C3/C(=O)N(C)c4ccccc43)SC2=S)c(=O)n(-c2ccccc2)n1C	-29	-9
CC1=C(C/C=C(\C)CCC[C@H](C)CCC[C@H](C)CCCC(C)C)C(=O)c2ccccc2C1=O	.	-12
COc1ccc(N=CC2=C(Nc3ccc(OC)cc3)c3c(C)nn(-c4ccccn4)c3CC2)cc1	51*	61*
Cc1ccc(-c2c[n+](Cc3ccc(Cl)c(Cl)c3)c3n2CCC3)cc1	-6	.
CC(C)(C)[C@H]1C=C(C(=O)O)O[C@@H](OCc2ccc(CO)cc2)C1	.	-11
[O-]/[N+](=C\c1ccncc1)c1ccccc1	59*	.
CCOC(=O)N/N=C/c1ccc(N(CC)CC)cc1O	-26	.
CC(=O)Nc1sc(C)c(C)c1C(=O)OCC(=O)Nc1cc(S(=O)(=O)N2CCCCC2)ccc1Cl	-5	.
O=C(c1ccccc1)c1ccncc1	-30	2
Cc1ccc(C(=O)C(C(=O)/C=C/c2ccccc2)=C2SCCCS2)cc1	-3	-12
O=C(CSc1ncc(-c2ccccc2)n1C1CCCC1)N1CCc2ccccc21	-31	-27
COCCCNC(=O)CCCC(=O)NCCCOC	55*	-9
COc1ccc(Cc2nccc3cc(OC)c(OC)cc23)cc1OC	67*	7
CCN1CCN(C(=O)c2ccc(CN(c3ccccc3)S(=O)(=O)c3ccccc3)cc2)CC1	-32	.
COC(=O)C1=CN(CC2CCCO2)C=C(C(=O)OC)C1c1ccsc1 (centres undefined)	-22	58*
CC1=CC2=NC(=O)CC(C)(C(=O)N(CC(=O)NC(C)(C)C)C3CCCC3)N2C=C1 (centres undefined)	34	6
CC(=O)OCCCNc1cc(SCc2ccco2)c2nonc2c1[N+](=O)[O-]	69*	.
CC(=O)Nc1ccccc1Nc1cc(C#N)c(C#N)cc1[N+](=O)[O-]	-28	9
O=C([C@H](O)c1ccccc1)N1CCC[C@H]1CO	-34	.
CCOC(=O)c1nn(-c2ccc(OCC)cc2)c2nc(-c3ccco3)c(C#N)c(=O)n12	-2	.
SMILES	YopH PTP inh	RmlC RmlD mix
COc1ccc2c(c1OC)C(=O)OC2C1c2c(cc3c(c2OC)OCO3)CCN1C (centres undefined)	-20	-3
O=C(NCc1cccs1)c1ccc([N+](=O)[O-])cc1Cl	-1	.
O=C1C=CC(=O)C(C2=C3C(=O)N(CCc4ccccc4)CC(=O)N3CCC2)=C1	67*	.
COC(=O)c1ccc(NC(=O)Cn2nc(-c3ccncc3)nc2SCC(=O)Nc2nccs2)cc1	-25	-6
COC(=O)N(NC(=O)C(O)(c1ccccc1)c1ccccc1)c1ccccc1	18	.
CCO/C=C1\C(=O)N(c2ccccc2)C(=O)c2ccccc21	89*	186*
Cc1ccc(NC(=S)N(CCN(C)C)Cc2cc3cc(C)cc(C)c3[nH]c2=O)cc1	-9	.
O=C(c1cccs1)N1CCN=C1SCc1cccnc1	50*	-3
CN(C(=O)Nc1ccccc1)C1CCS(=O)(=O)C1 (centres undefined)	-9	-13
COc1ccc(OC)c2[nH]c(C(=O)O)cc12	-32	-15
COc1c(C)cccc1C(=O)Nc1cc(-c2nn3c(C)nnc3s2)ccc1C	-14	-8
Cc1cc(C)nc(SCC(=O)Oc2ccc3oc(=O)cc(C)c3c2)n1	51*	6
Cc1ccsc1/C=N/n1c(-c2ccncc2)n[nH]c1=S	-2	.
COc1cc2[nH]c(=O)n(CCC(=O)N3CC=C(c4ccccc4)CC3)c(=O)c2cc1OC	-26	-14
CSc1nc2ccccc2n1Cc1c(Cl)cccc1Cl	-19	-11
CCC1=C[C@H]2CN(C1)Cc1c([nH]c3ccccc13)[C@@](C(=O)OC)(c1cc3c(cc1OC)N(C)[C@H]1[C@@](O)(C(=O)OC)[C@H](OC(C)=O)[C@]4(CC)C=CCN5CC[C@]31[C@@H]54)C2	.	-8
Fc1ccc(/C=N/Nc2ccccn2)cc1	-10	.
COc1cc(-c2nc3cnccn3c2Nc2ccc(C)cc2)ccc1O	-23	0
CNC(=O)c1cc2cc(OC)ccc2oc1=N	-19	42*
[O-]/[N+](=C/c1ccc(F)cc1)c1ccccc1	53*	7
CCN1C(=O)[C@@H]2[C@H](C1=O)[C@@H]1CC(C(=O)OC)=C[C@@H](C(=O)OC)C3C1=C(C(=O)C3(CC)CC)[C@@H]2C (some centres undefined)	.	-26
